# According to ChEMBL document CHEMBL3988442, “University of Dundee, Small-Polar-MMV Screening Library” (2021):
# Out of some 48,000 compounds screened, about 13,000 (27%) showed an effect of 50% or more. This is one part of the list.
# Tested on: Wolbachia pipientis
# Assay: Anti-Wolbachia Cell-Based Screen
# Type: functional
# Parameters: scale not given: in the data most compounds retested in dose-response had high values
# Settings: 5 µM
row,SMILES,Percent Effect [%]
1,CC(C)NC(=O)COc1nc(C(C)(C)C)no1,-1.58
2,O=c1c(C(F)(F)F)cccn1Cc1nnc(-c2cccnc2)o1,-24.3
3,CCCS(=O)(=O)NC(C)c1cccc(-n2cccn2)c1 (centres undefined),-8.996
4,Cc1nc(NC2CCCC2)cc(C2CCN2c2ncccn2)n1 (centres undefined),84.97
5,COc1c(CNC2CCCc3ccccc32)c(C(C)C)nn1C (centres undefined),-2.774
6,O=C1CC(N(C(=O)CCc2cc(F)ccc2F)C2CC2)C(=O)N1 (centres undefined),101
7,O=C(NCc1ccco1)[C@@]12CCO[C@@H]1CCN(Cc1ccccn1)C2.O=C(O)C(F)(F)F.O=C(O)C(F)(F)F,-8.079
8,CS(=O)(=O)N1C[C@H]2N(c3ncccn3)CCC[C@@]2(C(=O)NCC2CC2)C1,106.2
9,Clc1ccc(C2(NCc3noc(C4CC4)n3)CCC2)cc1,3.298
10,CCOc1nnc(CN(CC)CC(=O)Nc2c(F)cccc2F)s1,97.11
11,CNC(=O)c1[nH]nc2ccc(I)cc12,8.904
12,NC(=O)C1(c2cnccn2)CCCN1Cc1ccc(Cl)cc1 (centres undefined),127.2
13,O=C(CC1=CCCCC1)NCCc1csc(N2CCCC2)n1,-4.83
14,Cc1cc(C)c(C(=O)N[C@H](C(N)=O)c2ccccc2)c(=O)[nH]1,4.18
15,O=C(CN1CCNC1=O)N1CCc2nnc(-c3ccccc3)n2CC1,-8.724
16,CCCc1nc(Cn2c(=O)n(C)c3ccccc32)no1,-1.157
17,COc1ccc2nc(CNC(=O)c3cc(C(C)C)no3)[nH]c2c1,-7.08
18,O=S1(=O)COCCN1CCOc1ccc(F)cc1,-2.392
19,Cc1csc(C(Cc2ccsc2)NC(=O)C2CCN(S(C)(=O)=O)CC2)n1 (centres undefined),94.26
20,Cc1ccccc1CC(C)(C)NC(=O)COc1cccc(C(N)=O)c1,8.164
21,CSCC(=O)N(C)Cc1noc(-c2ccccc2)n1,108.1
22,CCOCC(O)CN1CCN(C(=O)C2CC2)CC1 (centres undefined),3.304
23,Cc1csc(C2(NCCC(=O)N3CCOCC3)CCCC2)n1,-0.7458
24,CCOC(=O)CNC(=O)c1cccnc1Sc1cc(OC)ccc1OC,162.1
25,CC(C)NC(=O)C1(CC2CC(c3ccc(F)cc3)=NO2)CCNCC1.O=C(O)CC(O)(CC(=O)O)C(=O)O (centres undefined),90.44
26,COCCNc1ccc(CC2CCCN(C3CCOCC3)C2)nn1 (centres undefined),121.9

row,SMILES,Percent Effect [%]
1,Cn1c(C(=O)N2CCC(CC(N)=O)CC2)c(Cl)c2ccccc21,-9.644
2,CN(Cc1cc(-c2ccccc2)no1)C(=O)CNS(C)(=O)=O,-3.143
3,O=C(NCC1OCCc2cn(CC3CCOCC3)nc21)c1ccncc1.O=C(O)C(F)(F)F (centres undefined),-2.103
4,CC(C)c1nc(CC(=O)N(C)Cc2ccc3c(c2)OCO3)cs1,-4.138
5,Cc1nccn1CCC(=O)N1CCCN(c2ccccc2)CC1,21.45
6,Cc1ncccc1C(=O)Nc1cccc2c1C(=O)NC2,-1.694
7,CCCn1nccc1C(=O)N1CCN(C(=O)C2CC2)[C@@H]2CS(=O)(=O)C[C@@H]21,17.33
8,COC1CN(C(=O)Cc2cccs2)CCC(=O)N(C)c2ccccc21 (centres undefined),113.3
9,Cn1ncc(NC(=O)Cn2ccc(-c3ccc(F)cc3)n2)n1,6.673
10,Cn1ccnc1-c1ccc(NCC2COCCO2)nn1 (centres undefined),-2.389
11,COc1ccc2c(c1)CC(C1CCOCC1)N(C(=O)c1ccn(C)n1)C2 (centres undefined),107.8
12,CCn1c(CN(C)C(=O)c2ccc(N(C)C)nc2)nc2ccccc21,-11.95
13,CCCc1nnc(C(=O)N(C)Cc2cnc3ccccn23)o1,-16.11
14,CN(C)C(=O)CCNC(=O)c1cnc(-c2ccccc2)nc1,-4.598
15,CC(C)[C@H](NC(=O)NC1CCS(=O)(=O)C1)C(=O)Nc1cccnc1 (some centres undefined),9.774
16,COC(=O)c1ccc(N2CCN(Cc3csc(C)n3)CC2)nn1,-1.977
17,CCOc1ccc2cc(C(=O)N3CCn4c(CC)nnc4C3)[nH]c2c1,104.5
18,CCS(=O)(=O)N1CCC2(CC1)c1ncc(-c3cccnc3)n1CCN2C,107
19,CC(C)c1nnc(CN2CCCC2C(=O)OCc2ccccc2)o1 (centres undefined),4.736
20,CC(C)n1[nH]c(=O)c2c1NC(=O)CC2c1cccc(OC(F)F)c1 (centres undefined),18.26
21,Cc1cc(NC(=O)CCNC(C)(C)c2nc(C)c(C)s2)no1,-5.204
22,COC[C@]12COC[C@H]1CN(C(=O)C1CCSCC1)C2,-5.007
23,CN1C(=O)CC2(CCN(Cc3cnn(C)c3)CC2)c2ccccc21,0.9694
24,CN(C)CC1CN(CCOc2cccc(C#N)c2)CCO1 (centres undefined),0.1863
25,CC(C)c1cc(NCC2(Cn3cccn3)CC2)n2nccc2n1,-2.27
26,CN1CCCN(C(=O)c2nc3sccn3c2-c2ncc[nH]2)CC1,108

row,SMILES,Percent Effect [%]
1,COc1c(Cl)cc(C(=O)NCCNc2ncccn2)cc1Cl,11.68
2,CC(NCc1ccc(-c2ccc(Cl)cc2)o1)c1nnc2n1CCC2 (centres undefined),-12.12
3,COc1ncccc1C(=O)N1CCC(c2nc3c(C)cccc3[nH]2)CC1,-11.64
4,CN(C)C(=O)NCc1cc2n(n1)CCCN(CC1CCCNC1)C2 (centres undefined),-1.604
5,Cc1cnc(C)c(N2CCN(CC3CCCO3)CC2)n1 (centres undefined),94.75
6,CCc1ccc(C(=O)O)cc1S(=O)(=O)N(C)c1cccc(C)c1,-14.76
7,CCC1CN(C(=O)c2csc(-c3cnn(C)c3)n2)CCO1 (centres undefined),8.184
8,Cc1cccc(OCC(=O)NS(=O)(=O)Cc2ccccc2)c1,1.498
9,COc1cc(N2CCc3ncnc(-c4ccncc4)c3CC2)ncn1.O=C(O)C(F)(F)F,4.079
10,COC1CCN(S(=O)(=O)N2CCC3(CCCNC3=O)C2)CC1 (centres undefined),4.322
11,COCc1n[nH]c2c1CN(Cc1ccccn1)C2.O=C(O)C(F)(F)F,-21.53
12,COCCN1CC[C@@H]2OC[C@H](C(=O)N(C)Cc3ccccn3)C[C@@H]2C1,115.4
13,CCCn1cc(C(=O)NCCc2ccncc2)c(C)n1,-13.4
14,c1cc(CNCC2CNc3ccnn3C2)cc(OC2CCCC2)n1 (centres undefined),105.3
15,Cc1nnc(Cn2cc(I)cc(C)c2=O)o1,62.5
16,CCCN1CCN(C(=O)C(C)n2cc(Br)cn2)CC1 (centres undefined),6.17
17,NS(=O)(=O)c1cnn(-c2ccc(NC(=O)C3CCCCC3)cn2)c1,-15.76
18,Cc1ccc(CN2CCc3nc(C(C)C)nc(O)c3CC2)s1,101.1
19,O=C([C@@H]1COC[C@H]2CN(C3CCCCC3)C[C@H]21)N1CCOCC1,-4.013
20,CCS(=O)(=O)N1CCC(c2nccn2Cc2ccccn2)CC1,-0.918
21,Cc1nc(CNC2CCCN(c3cccnn3)C2)no1 (centres undefined),0.4362
22,Cc1cnc(N2CCC(c3ccccc3)CC2)nc1-c1ccnn1C,-8.504
23,Cc1cccc(CNC(CN2CCN(C)CC2)c2ccccc2)c1 (centres undefined),16.68
24,O=C(O)c1cn(CC2CCCN(c3nc4ccccc4s3)C2)nn1 (centres undefined),-26.21
25,CC(C)NC(=O)c1cc2c(s1)CCN2c1ncccn1,92.76
26,CN(Cc1ccsc1)C(=O)c1cc(S(=O)(=O)N(C)C)ccc1Cl,5.417

row,SMILES,Percent Effect [%]
1,CCc1cnc2c(c1NCc1cccc(OC)c1)c(=O)n(C)c(=O)n2C,-3.77
2,CS(=O)(=O)NC1CCc2[nH]c(=O)ccc2C1 (centres undefined),99.95
3,CN1CC2(CCN(C(=O)COc3ccc(Cl)cc3Cl)CC2)OC1=O,-5.539
4,COc1cccc(C(C(=O)O)N2CCCN(c3ccnc(C)c3)CC2)c1 (centres undefined),11.66
5,COC(=O)[C@H]1C[C@@H](O)CCN1S(=O)(=O)c1cc(C)c(Cl)cc1C,-11.31
6,CCc1cnc(NCc2nc(COC)no2)nc1,3.706
7,CC(C)c1noc(Cn2ncc3ccccc3c2=O)n1,-9.946
8,O=C(O)C(F)(F)F.O=C(c1ccco1)N1CCC2(CCCN(c3ncccn3)C2)C1 (centres undefined),85.77
9,CCC(=O)N1CC[C@H]2[C@H](C[C@@H](CN3CCCC3)N2c2nccs2)C1.O=C(O)C(F)(F)F.O=C(O)C(F)(F)F,104
10,COCC(O)CNc1cncc(Br)c1 (centres undefined),-2.667
11,CC(CN(C)C(=O)c1cn(C)nc1-c1ccc(F)cc1F)C(=O)O (centres undefined),-1.433
12,CC(C)N1CCC(c2cccc(C(=O)N(C)C)n2)CC1,126.2
13,N#Cc1cc(N2CCC(CS(N)(=O)=O)CC2)c2ccccc2n1,3.151
14,CN(C)Cc1cn2c(n1)CN(C(=O)Cc1ccsc1)CC2.O=C(O)C(F)(F)F,96.46
15,Cc1cc(NC(=O)CN2CCCC2c2noc(C3CC3)n2)on1 (centres undefined),2.122
16,COc1cccc(OCC2CCCN(c3cc(C(N)=O)ccn3)C2)c1 (centres undefined),12.14
17,Cc1ccc(CNCCOc2ccc(S(C)(=O)=O)cc2)cc1,14.5
18,CC(C)c1nn(C)c(N(C)C)c1CNCc1ccnn1C,10.31
19,COc1ccc2c(c1)OCC(Cc1cnc(N)c(C)c1)C2 (centres undefined),16.7
20,CN(C)C(=O)[C@@H]1C[C@H]2OCC[C@H]2N(CCOc2ccc(Cl)cc2)C1.O=C(O)C(F)(F)F,2.849
21,CC(NCc1ccc(OCC(N)=O)cc1)c1ccc(Cl)cc1Cl.Cl (centres undefined),-2.997
22,COc1ccnc(NC(=O)c2ccsc2)c1,-4.666
23,COCCn1cc(C(=O)N2CCCC2c2ccccc2C)ccc1=O (centres undefined),-35.63
24,O=C1CN(C(=O)OCc2ccccc2)CC(O)CN1Cc1ccco1 (centres undefined),93.23
25,CC(C)NC(=O)N(Cc1cc(O)nc2ccccc12)C(C)C,134.4
26,CC(C(=O)N1CCN(C(=O)c2ccc(F)cc2)CC1)n1ccnc1 (centres undefined),-9.233
